Screening results: PubChem BioAssay, several laboratories
Only some compounds are listed: those with a hit (about 2.3% of all), similar ones and a draw of the others.
MEKK3 PB1 HTS: modulators of MEKK3-MEK5 PB1 binding, primary screen, biochemical, wildtype MEKK3, multiplex bead flow cytometry, Alexa488-MEK5. bead-based flow cytometry, Alexa488-MEK5 binding to MEKK3; actives lie on both sides; 0 = blocked by unlabeled MEK5, 100 = vehicle. binding response (% of control), % at 10 µM. actives 1.4% (n = 290,000);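 active means binding response more than 3 SD above or below the average of its plate-row segment, actives on both sides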;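 further: Alexa488 bead fluorescence after subtracting the streptavidin-only scavenger bead signal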
Target sequence (Q99759 whole entry, looked up): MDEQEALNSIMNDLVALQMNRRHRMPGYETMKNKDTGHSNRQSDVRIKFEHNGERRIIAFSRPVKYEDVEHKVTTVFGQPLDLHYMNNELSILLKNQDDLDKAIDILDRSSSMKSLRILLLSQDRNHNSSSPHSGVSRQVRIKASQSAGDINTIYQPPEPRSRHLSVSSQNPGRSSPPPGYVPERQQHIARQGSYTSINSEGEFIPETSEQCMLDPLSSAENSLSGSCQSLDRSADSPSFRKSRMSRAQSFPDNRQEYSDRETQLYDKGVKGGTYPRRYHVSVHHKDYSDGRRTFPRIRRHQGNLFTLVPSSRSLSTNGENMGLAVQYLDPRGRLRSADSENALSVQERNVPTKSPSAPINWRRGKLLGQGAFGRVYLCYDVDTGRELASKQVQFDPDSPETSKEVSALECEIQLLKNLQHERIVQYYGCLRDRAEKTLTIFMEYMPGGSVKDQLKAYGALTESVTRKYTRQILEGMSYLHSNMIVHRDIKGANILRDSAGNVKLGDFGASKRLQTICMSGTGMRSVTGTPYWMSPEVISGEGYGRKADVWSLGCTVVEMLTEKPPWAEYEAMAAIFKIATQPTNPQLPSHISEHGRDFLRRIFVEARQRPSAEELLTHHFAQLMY
MEKK2wt PB1 HTS: modulators of MEK5 binding to wildtype MEKK2, primary screen, biochemical, multiplex bead flow cytometry, Alexa488-MEK5 | binding response (% of control), % at 10 µM | AID 1531, 2009 | Mitogen-activated protein kinase kinase kinase 2 (Homo sapiens), Q9Y2U5 | actives 1.1% (n = 290,000) | Alexa488-MEK5 binding to MEKK2 WT; actives lie on both sides; in the data active means binding response below about 67% or above about 130%
UBC13 inh: UBC13 polyubiquitin chain formation inhibitors, primary screen, biochemical, TR-FRET, uHTS. Ubiquitin-conjugating enzyme E2 N (Homo sapiens), P61088. inhibition, % at 20 µM. actives 0.47% (n = 330,000). AID 485273, 2010; in the data active means inhibition above about 45%, passing the limit was not always enough
MEKK2mut PB1 HTS: MEK5 binding signal on mutant MEKK2 PB1, primary screen, biochemical, multiplex bead flow cytometry, Alexa488-MEK5; percent response, % at 10 µM; actives 0.35% (n = 290,000); Alexa488-MEK5 binding to MEKK2 mutant; AID 1530, 2009; in the data active means percent response above about 24%, passing the limit was not always enough
An asterisk follows results filed as active; ! = not active in a repeat; [ ] = remark or other dose.

`CC(=O)c1ccc(OC(=O)N(C)c2ccccc2)cc1` gave MEKK3 PB1 HTS 105.0, MEKK2wt PB1 HTS 99.0, UBC13 inh 7.9 and MEKK2mut PB1 HTS 0.0.
For CNC(=S)NC1CC2CCCC(C1)N2CC(C)C (configuration not stated) the results were MEKK3 PB1 HTS 88.0, MEKK2wt PB1 HTS 89.0, UBC13 inh -1.3 and MEKK2mut PB1 HTS -7.0.
Cc1oc(-c2ccccc2Cl)nc1CN1C(=O)CN=C(c2ccccc2)c2ccccc21 was read as MEKK3 PB1 HTS 111.0, MEKK2wt PB1 HTS 98.0, UBC13 inh 8.9 and MEKK2mut PB1 HTS -3.0.
CC(C)(C)n1cc(C(=O)c2ccccc2OCCCF)cn1 was read as MEKK3 PB1 HTS 100.0, MEKK2wt PB1 HTS 104.0, UBC13 inh 8.9 and MEKK2mut PB1 HTS 4.0.
`OCCN1C2CCC1CC(O)(c1ccc(F)cc1)C2` (configuration not stated) gave MEKK3 PB1 HTS 102.0, MEKK2wt PB1 HTS 101.0, UBC13 inh 2.7 and MEKK2mut PB1 HTS 1.0.
Screening CC(C)(C)NC(=O)NC(=O)CN1CC=C(c2ccccc2)CC1 returned MEKK3 PB1 HTS 128.0, MEKK2wt PB1 HTS 123.0, UBC13 inh -10.7 and MEKK2mut PB1 HTS 60.0*.
For CC1CCSP(=O)(Oc2ccccc2)O1 (configuration not stated) the results were MEKK3 PB1 HTS 88.0, MEKK2wt PB1 HTS 88.0, UBC13 inh -2.4 and MEKK2mut PB1 HTS -5.0.
Screening Cc1cc(/C=C2/C(=O)NC(=O)N(C)C2=O)c(C)n1-c1ccccc1 returned MEKK3 PB1 HTS 115.0, MEKK2wt PB1 HTS 103.0, UBC13 inh -1.2 and MEKK2mut PB1 HTS 0.0.
`CN1CC[C@]2(c3cccc(O)c3)Cc3nc4ccccc4cc3C[C@H]2C1` gave MEKK3 PB1 HTS 62.0*![inhibitor], MEKK2wt PB1 HTS 114.0 and MEKK2mut PB1 HTS 3.0.
`COC(=O)C1=CO[C@@H](C)[C@@H]2CN3CC[C@]4(C(=O)Nc5ccccc54)[C@@H]3C[C@H]12` gave MEKK3 PB1 HTS 138.0*, MEKK2wt PB1 HTS 98.0, UBC13 inh 8.5 and MEKK2mut PB1 HTS 19.0.
Screening CC[C@@H]1C=CC=CC[C@H](C)[C@@H](O)[C@@H](C)C(=O)[C@H](C)[C@@H](O)[C@H](C)C(=O)[C@H](C)[C@@H](O)[C@H](C)C=CC(=O)O[C@H]2[C@@H](C)[C@@H](CC1)O[C@@]1(CC[C@@H](C)[C@@H](C[C@H](C)O)O1)[C@@H]2C returned MEKK3 PB1 HTS 103.0, MEKK2wt PB1 HTS 106.0, UBC13 inh 58.9* and MEKK2mut PB1 HTS 2.0.
Screening Cc1cc2c(C(C)C)c(O)c(O)c(C=O)c2c(O)c1-c1c(C)cc2c(C(C)C)c(O)c(O)c(C=O)c2c1O returned MEKK3 PB1 HTS 42.0*![inhibitor], MEKK2wt PB1 HTS 58.0*[inhibitor] and MEKK2mut PB1 HTS -5.0.
`CC1(C)OC(c2ccccc2)=C/C(=C/C=C2C(=O)NC(=S)NC2=O)O1` gave MEKK3 PB1 HTS 73.0*[inhibitor], MEKK2wt PB1 HTS -5.0*[inhibitor], UBC13 inh inactive and MEKK2mut PB1 HTS -13.0.
`Fc1ccc(C(OCCN2CCCC2)c2ccc(F)cc2)cc1` gave MEKK3 PB1 HTS 99.0, MEKK2wt PB1 HTS 107.0, UBC13 inh 15.1 and MEKK2mut PB1 HTS -1.0.
Screening CCN1CCN(c2cc(N3CCCC3)c(F)cc2[N+](=O)[O-])CC1 returned MEKK3 PB1 HTS 159.0*, MEKK2wt PB1 HTS 114.0, UBC13 inh -98.9 and MEKK2mut PB1 HTS 2.0.
`O=C(CCC(=O)N1CC2C[C@@H](C1)Cn1c2cccc1=O)NCCc1ccccc1` gave MEKK3 PB1 HTS 104.0, MEKK2wt PB1 HTS 105.0, UBC13 inh 6.8 and MEKK2mut PB1 HTS 2.0.
For CC(=O)Nc1ccccc1C(=O)C(=O)Nc1cccc(C(=O)N2CCC3(CC2)OCCO3)c1 the results were MEKK3 PB1 HTS 90.0, MEKK2wt PB1 HTS 99.0, UBC13 inh -9.7 and MEKK2mut PB1 HTS 0.0.
For CN1CCN(c2nc3ccccn3c(=O)c2C=C2C(=O)N(C)C(=O)N(C)C2=O)CC1 the results were MEKK3 PB1 HTS 135.0*, MEKK2wt PB1 HTS 111.0, UBC13 inh 13.1 and MEKK2mut PB1 HTS 1.0.
O=C(Nc1nccs1)c1c(O)c2c(n(Cc3ccco3)c1=O)CCCC2 was read as MEKK3 PB1 HTS 108.0, MEKK2wt PB1 HTS -4.0*, UBC13 inh -14.1 and MEKK2mut PB1 HTS 5.0.
CC(C)c1ccc(N2C(=O)NC(=O)/C(=C/C=C/c3ccco3)C2=O)cc1 was read as MEKK3 PB1 HTS 100.0, MEKK2wt PB1 HTS 60.0*[inhibitor] and MEKK2mut PB1 HTS 36.0.
